Experimental data taken from PubChem BioAssay AID1347051 (National Center for Advancing Translational Sciences (NCATS), 2019).
About 980 (70%) of roughly 1,400 compounds were called active. About 16% were inconclusive and are not listed. Calls follow the shape of the full dose curve. The set was probably picked from earlier hits. Not all results are given here.

experiment: Natriuretic polypeptide receptor (hNpr1) antagonism - Counterscreen GloSensor control cell line; conditions: HEK293 GloSensor cGMP, SNP-stimulated, luminescence; series mostly up to 57.6 µM; also: nearly all actives have a fitted effect of over 70% in size
Description: cGMP production was measured using a circular permutated firefly luciferase (FLuc) enzyme functionally linked to the cGMP binding domain of human phosphodiesterase 5 (GloSensor technology pGS-40F, (Fan, F. et al. 2008). The cGMP-sensor was expressed in human embryonic kidney 293 (HEK-293) cells and FLuc activity was measured after stimulation with the NO-donor sodium nitroprusside (SNP). SNP activates the endogenously expressed soluble guanylyl cyclase (GC) producing cGMP which then binds to the GloSensor resulting in FLuc activation, the enzymatic activity of which can be measured as bioluminescence with addition of luciferin substrate. F. Fan, B. F. Binkowski, B. L. Butler, P. F. Stecha, M. K. Lewis, K. V. Wood, Novel genetically encoded biosensors using firefly luciferase. ACS Chem Biol 3, 346-351 (2008).
PROTOCOL TABLE (as described by Inglese J, Shamu CE and Guy RK. 2007) SEQUENCE No. (e.g., 1, 2, 3, etc.); PARAMETER (e.g., Cells, Incubation, Reagent, etc.); VALUE and DESCRIPTION. 1. Cells. Seed 1500 HEK293 cGMP-sensor cells per well in 4uL into Greiner 1536-well white/solid bottom high base, TC plates. 2. Incubation. Incubate plated cells at 37C in 5% CO2, 95% RH overnight. 3. Reagent. Add 1uL per well GloSensor reagent from Promega (2% final concentration) or CO2 independent media vehicle control to respective columns of Greiner 1536-well plates. 4. Incubation. Incubate plated cells at room temperature for 2 h, protect from light. 5. Compounds. Library compounds and DMSO vehicle control added at 23nL per well, transferred by Pin Tool. 6. Incubation. Incubate plated cells for 30 min. at room temperature, protect from light. 7. Detector. GloSensor baseline pre-read luminescence measured using CCD-based camera (Viewlux). 8. Compound. Add 1uL of sodium nitroprusside (SNP) to 50 uM final concentration to stimulate soluble guanylyl cyclase (GC) or CO2 independent media as vehicle control. 9. Incubation. Incubate treated cells at room temperature for 20 min., protect from light. 10. Detector. GloSensor post-SNP luminescence measured using CCD-based camera (Viewlux). NOTES (numbers refer to Sequence numbers above; values are from representative experiments) 1. HEK293 cells expressing GIP/pGS-40F were grown to 85-95% confluence (48-72 h) in T175 culture flasks (CO2 independent media supplemented with 10% FBS, 1% Pen/Strep antibiotics, and 1 ug/mL puromycin). Trypsinize and harvest cells from T175 culture flasks and filter through 40 um cell strainer. Cells counted with Invitrogen Countess (30,000,000 - 50,000,000 cells/flask). Cells diluted to a final concentration of 375 cells/uL in CO2 independent media and a Millipore multidrop used to dispense 1500 cells per well (4uL/well) into 13 1536-well Greiner White/Solid bottom, high base tissue-culture treated (TC) plates and one Aurora 1536-well Black/Clear bottom, low base, TC plate (for visual inspection of cell health throughout the duration of the assay). 2. Cells incubated for 24 h. at 37C in 95% RH incubator with metal lid having gas-exchange holes. 3. Prepare GloSensor Reagent (Promega): Reconstitute GloSensor luciferase substrate by adding 8.2mL Hepes buffer to 250mg substrate, mix well, protect from light and stored at -80C. Prepare a fresh 12% GloSensor solution in CO2 independent supplemented plating media (see above). Mix well and store at ambient temperature, protected from light. 1uL 12% GloSensor Luciferase Reagent added (2% final concentration) to respective columns of 13 x 1536-well Greiner plate with BioRaptr, 1uL CO2 independent plating media added to respective columns as vehicle control with BioRaptr. 4. Cells incubated for 2 h. at ambient temperature, protected from light with metal lid having gas-exchange holes. 5. 23nL of library compounds or DMSO vehicle control transferred to 13 Greiner white/solid bottom high base, TC plates in 11 interplate 1:3 titrations (see Yasgar, A. et al. 2008) with Pintool. 6. […]
Potency is read from the fitted curve at half-maximal effect.

Row | Compound | Potency
1 | O=C(NCc1nnc2cc(-c3nc(C4CC4)no3)ccn12)c1ccc(F)cc1Cl | 12.2 µM (active)
2 | COc1ccc(C2Cn3nnc(C(=O)N4CCN(C(=O)c5ccc(C)cc5C)CC4)c3CO2)cc1 (stereo unspecified) | 21.7 µM (active)
3 | O=C(c1cc(F)ccc1Cl)N1CCN(c2cc(-c3ccc(F)cc3)[nH]n2)CC1 | 24.3 µM (active)
4 | Cc1noc(C)c1-c1cnc2[nH]cc(CC(=O)N3CCOCC3)c2c1 | 22.2 µM (active)
5 | Cc1nc(-c2ccncc2)ncc1C(C)Nc1ncnc(C)c1C (stereo unspecified) | 19.3 µM (active)
6 | COc1cccc(NC(=O)Cn2c(N(C)Cc3ccccc3)nc(C)cc2=O)c1 | 10.9 µM (active)
7 | Cc1c[nH]c(CN2CCCC(CCc3ccc(F)cc3F)C2)c(C)c1=O (stereo unspecified) | 2.43 µM (active)
8 | CCN(CCCNC(=O)c1nnn2cc(-c3ccccc3)[nH]c(=O)c12)c1ccccc1 | inactive
9 | O=C1Nc2ccccc2CN(Cc2ccccc2)C12CCNCC2 | inactive
10 | O=c1[nH]c(C2CCCN(Cc3ccccn3)C2)nn1-c1ccc(Cl)cc1 (stereo unspecified) | 9.68 µM (active)
11 | COc1cccc(C2C(C(=O)Nc3ccccc3)=C(C)N=C3SC=C(CC(=O)NCC(C)C)N32)c1 (stereo unspecified) | inactive
12 | COc1cccc(CNC(=O)Cn2c(N(C)Cc3ccccc3)nc(C)cc2=O)c1OC | 24.3 µM (active)
13 | O=C(c1ccc2cc[nH]c2c1)N1CCC2(CC1)N=C(c1ccc(Cl)cc1)NO2 | 15.3 µM (active)
14 | O=C(NCC1CC1)c1nc2c(o1)CCN(Cc1cccc(F)c1F)CC2 | 22.2 µM (active)
15 | O=C(c1ccc(F)cc1Cl)N1CCC(n2cc(-c3nc(-c4ccccc4)no3)nn2)C1 (stereo unspecified) | 4.32 µM (active)
16 | O=C(c1ccc(F)cc1F)N1CCN(c2cc(-c3ccc(Cl)cc3)[nH]n2)CC1 | 17.2 µM (active)
17 | Fc1ccc(CNC[C@H]2Cn3c(-c4ccc5c(c4)OCCO5)cnc3CO2)cc1 | inactive
18 | CN(C)CCNC(=O)C(C)(C)Oc1nn(Cc2cccc(Cl)c2)c2ccccc12 | inactive
19 | CC1(CCCCc2ccccc2)COc2ccc(C(=O)N3CC[S+](=O)([O-])CC3)cc2N1 (stereo unspecified) | inactive
20 | O=C1NCN(Cc2ccc(Cl)cc2)C12CCN(Cc1ccccc1)CC2 | 13.7 µM (active)
21 | C1CCC(COCCc2noc(C3CNC3)n2)C1 | 21.7 µM (active)

Row | Compound | Potency
22 | CN(Cc1csc(-c2ccccc2)n1)c1cc(C2CC(O)C2)nc(N)n1 (stereo unspecified) | 1.93 µM (active)
23 | Cc1cc(N2CCCC(Cn3cc(Cc4ccccc4)nn3)C2)nc(N)n1 (stereo unspecified) | 4.85 µM (active)
24 | O=C(c1ccc(Cl)cc1)N1CCCC(n2cc(-c3nc(-c4ccccc4)no3)nn2)C1 (stereo unspecified) | 13.7 µM (active)
25 | CC1=NS(=O)(=O)N(C)C=C1C(=O)OCc1nc(-c2ccc(C)cc2)no1 | 8.62 µM (active)
26 | COc1ccc(CC(=O)N2CCC(Cc3nc(-c4ccccc4)no3)CC2)cc1OC | 13.7 µM (active)
27 | Cc1ccc2c(c1)nc1n2[C@@H](CNS(=O)(=O)c2ccccc2)COC1 | 35.3 µM (active)
28 | COc1ccc(-c2noc(CC3CCN(C(=O)Cc4ccc(OC)c(OC)c4)CC3)n2)cc1 | 3.85 µM (active)
29 | N#Cc1cccc(CN2CCC(C3=NC(O)c4cc(F)ccc4N3)CC2)c1 (stereo unspecified) | 19.3 µM (active)
30 | COc1cccc(-c2noc(CC3CCN(C(=O)c4ccc(F)cc4)CC3)n2)c1 | 4.85 µM (active)
31 | OC1(Cc2cc(-c3ccccc3)no2)CCN(c2ncncn2)CC1 | 6.85 µM (active)
32 | CN1CCN(C(=O)C(C)(C)Oc2nn(Cc3cccc(Cl)c3)c3ccccc23)CC1 | inactive
33 | Cc1cccc(CN2CCc3nc(C(=O)Nc4ccc(Cl)cc4)oc3CC2)c1 | 8.86 µM (active)
34 | COc1ccc(C2Cn3nnc(C(=O)N4CCN(C(=O)c5cccc(Cl)c5)CC4)c3CO2)cc1 (stereo unspecified) | 12.2 µM (active)
35 | COc1ccc(-c2noc(CC3CCN(C(=O)Cc4ccccc4)CC3)n2)cc1 | 27.3 µM (active)
36 | Cc1nn2c(c1-c1ccccc1-c1ccccc1)N(CC1CC1)CCC2 | 2.8 µM (active)
37 | O=C1c2cnc(-c3ccc(Cl)cc3)nc2OCCN1Cc1ccccc1 | 35.3 µM (active)
38 | CC1(C(=O)NCc2ccc3c(c2)OCO3)CCc2cnc(NCc3ccccc3)nc21 (stereo unspecified) | 44.4 µM (active)
39 | COc1cccc(C2Cn3nnc(-c4nc(-c5ccccc5)no4)c3CO2)c1 (stereo unspecified) | inactive
40 | COc1ccc(-c2noc(CC3CCN(C(=O)Cc4ccc(C)cc4)CC3)n2)cc1 | 30.6 µM (active)
41 | O=[S+]1([O-])NCC2(CCCN(Cc3ccc(C(F)(F)F)cc3)C2)Oc2ncccc21 (stereo unspecified) | 15.3 µM (active)
42 | Cc1cccc(C(=O)N2CCC3(CC2)CC(N(Cc2ccc(F)cc2)C2CC2)CCO3)c1 (stereo unspecified) | inactive

Row | Compound | Potency
43 | Cc1ccc(OCc2nc(C3CCN(C(=O)CCc4nc5ccc(Cl)cc5[nH]4)CC3)no2)cc1 | 24.3 µM (active)
44 | O=C(c1ccccc1)N1CCNc2cnc(Nc3cccc(C(F)(F)F)c3)nc2C1 | 22.2 µM (active)
45 | CC(C)c1nncn1C1CCN(S(=O)(=O)c2cccc(Br)c2)CC1 | 24.3 µM (active)
46 | COc1ccc(CN2C(=O)CO[C@H]3CN(Cc4ccc5c(c4)OCO5)C[C@H]32)cc1 | 28 µM (active)
47 | COc1ccc(C(=O)N2CCC(n3cc(-c4nc(C(C)C)no4)nn3)CC2)cc1F | inactive
48 | Cc1nn2c(c1-c1ccnn1C(C)C)N(CC1CCOCC1)CCC2 | inactive
49 | Cc1ccc(C(=O)N2CCN(c3cc(-c4ccc(Cl)cc4)[nH]n3)CC2)c(C)c1 | 6.11 µM (active)
50 | CC(C)(C)c1csc(NC(=O)c2ccc3c(c2)OCCN(C2CCC2)C3)n1 | 25 µM (active)
51 | O=C(c1ccccc1)N1CCC(C(=O)N2CCC(Cc3nc(-c4ccc(F)cc4)no3)CC2)CC1 | 13.7 µM (active)
52 | COc1ccc(-c2noc(CC3CCN(C(=O)CC4CCCCC4)CC3)n2)cc1 | 8.62 µM (active)
53 | COc1ccc(CCNC(=O)c2noc(-c3ccc(C)cc3)n2)cc1OC | 21.7 µM (active)
54 | COc1ccc(OCC2(C)COc3ccc(C(=O)Nc4cccnc4)cc3N2)cc1 (stereo unspecified) | 49.8 µM (active)
55 | Cc1noc(C)c1-c1cc(-c2ccccc2Oc2ccccc2)cn2cncc12 | inactive
56 | COc1ccc(C(CC(=O)N(C)Cc2cc(C3CC3)n[nH]2)c2ccccc2)cc1 (stereo unspecified) | inactive
57 | O=C(Cc1c[nH]c2ncc(-c3ccccc3F)cc12)N1CCOCC1 | 28 µM (active)
58 | COc1ccccc1Nc1cnc2ccc(N(C)Cc3cccnc3)nn12 | 35.3 µM (active)
59 | CCc1ccc(C(=O)N2CCN(c3cc(-c4ccc(F)cc4)[nH]n3)CC2)cc1 | 21.7 µM (active)
60 | CC(C)c1cc(C(=O)N2CCC(n3cc(-c4ccccn4)nn3)CC2)n(C)n1 | 15.3 µM (active)
61 | O=C(c1ccccn1)N1CC(Oc2ccc(-c3noc(C4CC4)n3)cc2)C1 | 13.7 µM (active)
